Measurements as given in PubChem BioAssay AID2642 (Johns Hopkins Ion Channel Center, 2010).
Out of some 310,000 compounds screened, about 3,900 (1.3%) were called active.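 The calls were made as follows: active = compounds whose thallium flux B-score, printed positive for inhibition, exceeds three library SD while starting fluorescence stays within three; inactive = the rest.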 Shown is part of a subset that was picked to be rich in actives.

These compounds were tested against Potassium voltage-gated channel subfamily KQT member 1 (Homo sapiens) (UniProt P51787) (assay: inhibitors of human KCNQ1 channel, primary screen, cell-based, thallium flux, high-throughput (AID 2642;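 also: channel opened by potassium depolarization with thallium stimulus after 20 min compound exposure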)). Conditions: CHO-K1 KCNQ1, FluxOR thallium flux fluorescence, at 10 µM; stronger effect = higher value.
Chain of Potassium voltage-gated channel subfamily KQT member 1 (Homo sapiens) (P51787 whole entry, looked up): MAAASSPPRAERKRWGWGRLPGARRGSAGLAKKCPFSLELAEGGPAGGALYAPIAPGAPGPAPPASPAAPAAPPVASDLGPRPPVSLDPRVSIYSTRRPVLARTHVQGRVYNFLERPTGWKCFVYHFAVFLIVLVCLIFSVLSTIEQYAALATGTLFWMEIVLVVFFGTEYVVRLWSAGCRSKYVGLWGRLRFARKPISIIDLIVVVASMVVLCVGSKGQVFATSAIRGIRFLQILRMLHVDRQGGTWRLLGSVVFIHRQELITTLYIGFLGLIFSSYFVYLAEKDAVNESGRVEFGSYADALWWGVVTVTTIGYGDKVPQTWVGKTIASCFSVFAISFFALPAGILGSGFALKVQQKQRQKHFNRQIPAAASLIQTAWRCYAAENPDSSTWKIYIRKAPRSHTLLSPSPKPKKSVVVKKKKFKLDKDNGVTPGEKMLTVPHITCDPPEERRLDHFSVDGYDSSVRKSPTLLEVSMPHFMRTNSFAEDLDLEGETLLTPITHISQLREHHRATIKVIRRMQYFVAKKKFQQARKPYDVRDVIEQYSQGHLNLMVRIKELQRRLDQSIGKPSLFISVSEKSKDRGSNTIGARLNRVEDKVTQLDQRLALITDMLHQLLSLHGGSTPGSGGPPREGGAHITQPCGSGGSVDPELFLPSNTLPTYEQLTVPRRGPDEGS

B-score, inactive:
CC(=O)c1cccc(NC(=O)c2ccncc2)c1, Cc1cn(C)c(=O)n(C)c1=O, CC(NCC(=O)Nc1cc(Cl)cc(Cl)c1)c1ccccc1 (configuration not stated), COC(=O)[C@@H](Cc1ccccc1)NC(=O)NCCc1ccccc1, NC(=O)[C@H]1CC2(CC(c3cccc(NC(=O)[C@H]4CCC(=O)N4)c3)=NO2)CN1C(=O)c1ccccc1C(=O)c1ccccc1 (some centres not stated), CCn1c(SCC(=O)Nc2ccc(OC)c(OC)c2)nnc1-c1c[nH]c2ccccc12, CC(=O)N1c2ccc(S(=O)(=O)N3CCCC(C(=O)Nc4cccc(Cl)c4)C3)cc2CC1C (configuration not stated), CCc1cccc(NC(=O)C2CCCN(S(=O)(=O)c3ccc4[nH]c(=O)ccc4c3)C2)c1 (configuration not stated), C=CCn1nc(-c2ccccc2)c2c(C)onc2c1=O, CC1(C(=O)NCCc2c[nH]c3ccccc23)C=CC2(CCCCC2)N1C(=O)c1ccccc1 (configuration not stated), O=[N+]([O-])/C(N=Nc1ccccc1)=N\Nc1ccccc1, FC(F)(F)c1cc(-c2cccs2)nc(NCc2ccco2)n1, COc1ccc(OC)c2[nH]c(=O)c(CCNC(=O)C(=O)c3c[nH]c4ccccc34)cc12, CC(C)CCN1C(=O)c2ccc(C(=O)Nc3cccc(S(N)(=O)=O)c3)cc2C1=O, CS(=O)(=O)N(CC(=O)Nc1ccc(F)cc1)C1CCCCC1, Cc1cc(C)cc(NC(=S)NCc2ccc(F)cc2)c1, CC1(C(=O)O)CCC(C(=O)Nc2ccc(Cl)c(Cl)c2)C1(C)C (configuration not stated), COc1ccc(NC(=O)COc2ccc(C(=O)c3ccc(F)cc3)cc2)cc1S(N)(=O)=O, CCN1CCN(CCNC(=O)c2ccc3c(c2)NC(=O)/C(=C\c2ccc(OC)c(OC)c2)S3)CC1, NC(=O)C1CCN(C(=O)c2cn(-c3ccccc3)nc2-c2cccnc2)CC1, COc1ccc(NC(=O)NNC(=O)COc2cc(C)c(Cl)c(C)c2)c(OC)c1, CC(C)C(=O)Nc1ccc2c(c1)oc1ccccc12, O=C(NC1CCC(O)CC1)c1ccccc1OCc1ccc(F)cc1 (configuration not stated), O=C(CCN1C(=O)c2ccccc2C1=O)Nc1ccncc1, O=C(N/N=C/c1cc([N+](=O)[O-])ccc1O)/C(=C\c1cccs1)NC(=O)c1ccccc1, CCOC(=O)CC1C(=O)NCCN1c1nc2c(C)cccn2c(=O)c1/C=C1\SC(=S)N(C(C)CC)C1=O (configuration not stated), CC(=O)c1ccc(NC(=O)C2CCCN2S(=O)(=O)c2cccs2)cc1 (configuration not stated), Oc1ccccc1N1CCN(c2ncnc3sc(-c4ccccc4)cc23)CC1, CCc1ccccc1NC(=O)/C(=C/c1ccccc1)c1ccccc1, CC(c1nnc(SCC(=O)Nc2sccc2C#N)n1-c1ccc(Cl)cc1)N(C)C (configuration not stated), CC(C)(C)NC(=O)CN(Cc1cccs1)C(=O)CNS(=O)(=O)c1ccccc1, CN(CCOc1ccc(Br)cc1)CC(=O)Nc1cccc(S(=O)(=O)NC2=NCCC2)c1, COc1ccccc1NC(=O)c1ccc(N2CC3CC(C2)c2cccc(=O)n2C3)c(NC(=O)c2cccnc2)c1 (configuration not stated), COc1ccc(S(=O)(=O)NCCc2c[nH]c3ccccc23)cc1OC, CC(=O)N1CCCc2cc(S(=O)(=O)N3CCCC(C(=O)NCc4ccc(Cl)cc4)C3)ccc21 (configuration not stated), Cc1c(Br)c([N+](=O)[O-])nn1C(C)C(=O)Nc1nccs1 (configuration not stated), O=C(Nc1ncc([N+](=O)[O-])s1)C1COc2ccccc2O1 (configuration not stated), CCOc1ccc2ccccc2c1/C=N/NC(=O)c1c(C)cc(C)[nH]c1=O, O=C(NN1CCOCC1)c1cccc(F)c1, c1ccc2c(NCC3CCCO3)nc(-c3ccncc3)nc2c1 (configuration not stated), Cc1cc(Cl)ccc1NC(=S)NCCCN1CCCC1=O, O=C(NCCCN1CCOCC1)c1ccc2c(c1)N(Cc1cccc(F)c1)C(=O)c1ccccc1S2, CN(C)S(=O)(=O)c1cccc(NC(=O)COC(=O)C2(c3ccccc3F)CCCC2)c1, CCOC(=O)N1CCN(C(=O)c2ccc3c(c2)N(Cc2ccc(C)cc2)CCS3)CC1, CN(C)/C=C(/C(=O)c1ccc(F)cc1)S(=O)(=O)c1ccc(F)cc1, COc1ccc(CCNC(=O)CCNS(=O)(=O)c2cc(Br)cnc2N)cc1OC, CC1=C(C)CC(C(=O)NNC(=O)c2ccccc2O)C(C(=O)O)C1 (configuration not stated), Cc1nnc2n1N=C(c1ccc3c(c1)NC(=O)CO3)CS2, COc1cccc(C(O)c2nc3ccccc3n2C)c1 (configuration not stated), c1ccc(-c2ccc3c(c2)NC(C2Nc4cc(-c5ccccc5)ccc4O2)O3)cc1 (configuration not stated), Cc1c(NS(=O)(=O)c2ccc(NC3CCCC3)c([N+](=O)[O-])c2)c(=O)n(-c2ccccc2)n1C, CC(C)CNc1ncnc2c1cnn2Cc1ccc(Cl)cc1, COc1ccc2[nH]c(=O)c(C3c4cc(OC)c(OC)cc4CCN3C(=O)c3ccco3)cc2c1 (configuration not stated), S=C(Nc1cccnc1)Nc1ccccn1, COc1ccc(-c2cc(C(=O)Nc3ccccc3O)c3ccccc3n2)cc1, CC1(c2nnc(Cc3ccccc3)o2)CC(c2ccccc2F)=NO1 (configuration not stated), Cc1ccccc1OCC(=O)Nc1ccc2c(c1)ncn2C, COc1ccccc1N1CCN(C(=O)c2cn(-c3ccccc3)nc2-c2cccnc2)CC1, CSc1nc2ccc(S(=O)(=O)N3CCc4ccccc43)cc2s1, Cc1nc(C(=O)NCc2ccccc2)sc1C1(C)CC(c2cccnc2)=NO1 (configuration not stated), COc1ccc(/C=C(\NC(=O)c2ccc(OCC(C)C)cc2)C(=O)OCc2ccco2)cc1, O=C(c1cc(COc2ccc(F)c(F)c2)on1)N1CCOCC1, CC(NC(=O)c1cc(=O)[nH]c2ccccc12)c1ccc(F)cc1F (configuration not stated), CC(=O)c1cc2c(cc1NC(=O)Cn1nc(-c3ccc(F)cc3)ccc1=O)OCO2, CCN(CC)CCN(C(=O)c1ccc(N2C(=O)CCC2=O)cc1)c1nc2cc3c(cc2s1)OCO3, O=C1NC(=O)C(c2ccc(Cl)cc2)N1 (configuration not stated), COc1ccc(C(=O)OCC(=O)Nc2cccc(C(C)=O)c2)cc1OC, CC1CC(=S)Nc2ccccc2N1Cc1ccccc1 (configuration not stated), CC1CCN(CCC(=O)Nc2ccccc2)CC1, O=S(=O)(c1ccc(Cl)cc1)c1nc(-c2ccco2)oc1N1CCCCC1, O=C(c1ccccc1)N1N=C(c2ccccc2O)CC1c1ccc(Br)cc1 (configuration not stated), NS(=O)(=O)c1ccc(CCNC(=S)Nc2ccc(S(N)(=O)=O)cc2)cc1, CC(=O)NNC1=Nc2ccccc2N(C)C(C)C1 (configuration not stated), O=C(Nc1ccccc1)Nc1ccccc1C(=O)NCc1ccco1, COc1ccc(Cc2nnc(SCC(=O)Nc3ccc(C)c(C)c3)o2)cc1OC, CCCC(C)C(=O)Nc1ccc(NC(C)=O)cc1 (configuration not stated), N#Cc1ccc(CSc2ncccn2)cc1, O=C(COc1ccc(S(=O)(=O)N2CCOCC2)cc1Cl)N1CCOCC1, O=C(O)c1cnn2c(C(F)(F)F)cc(-c3ccccc3)nc12, COc1cccc(N(CC(=O)NC2CCCC2)C(=O)Cn2nnc(-c3ccc(C)o3)n2)c1, CCCN1CNC(=S)N(CCc2ccccc2)C1, Cc1ccc(S(=O)(=O)N(C)C)cc1NC(=O)COC(=O)c1c(C)noc1C, C=CCN1CN(S(=O)(=O)c2ccc(OC)cc2)c2nc3ccccc3nc21, COc1ccc(C)cc1NC(=O)NCCCCc1ccccc1, COCCN1C(=O)C(=O)/C(=C(/O)c2ccc(S(=O)(=O)N3CCOCC3)cc2)C1c1ccc(O)c(OC)c1 (configuration not stated), O=C(NCc1ccccc1Cl)C1CCN(S(=O)(=O)c2cccc3nonc23)CC1

B-score, active:
Cn1nc(C(F)(F)F)cc1-c1ccc(/C=C(\C#N)C(=O)c2cccc(C(F)(F)F)c2)s1 8, N#CC1=C(SCc2ccc(C#N)cc2)N=C(N)C(c2nc(-c3ccccc3)cs2)C12CCCCC2 (configuration not stated) 6, Cc1nc(N2CCN(c3ccccn3)CC2)c2c(C)c(C(=O)Nc3ccc(F)c(Cl)c3)sc2n1 13, Cc1ccc2nc(C)c3c(c2c1)N(c1ccccc1)CC3 7, COc1ccc(C(=O)NC2CCCc3c2cnn3-c2cccc(C)c2C)c(OC)n1 (configuration not stated) 11, CC(C)OCCCNc1ncnc2c1[nH]c1ccc(F)cc12 9, c1ccc2c(c1)C(=NC1CCCCC1)NC2=NC1CCCCC1 6, Cn1nc(-c2ccc(Cl)cc2)c2cc(C(=O)NCc3ccco3)sc21 6, CCCNC(=O)c1ccc(N2CCC3(CC2)CC(c2cccc(Br)c2)=NO3)c(NC(=O)c2ccco2)c1 6, O=C(Nc1ccc(Cl)c(Cl)c1)N1CC=C(c2ccccc2)CC1 11, O=C1c2ccccc2C(=O)c2c1cccc2N1CCN(Cc2ccccc2)CC1 6, Cc1cc(C)c(NC(=O)c2oc3ccccc3c2COc2ccccc2)c(C)c1 10, O=C(Nc1ccc(Cl)cc1)Nc1ccc(Oc2cccnc2)nc1 8, O=C1CCc2cc(S(=O)(=O)N3CCC(C(=O)NCc4ccccc4Cl)CC3)ccc2N1 8, COc1cccc(/C=N/Nc2cc(C)nc(-c3ccccc3O)n2)c1O 7, CCCC(=O)N1CCN(c2nnc(-c3ccc(C)cc3)c3ccccc23)CC1 7, CCCCCCCCCCCCN1C(=O)CSC1c1cccnc1 (configuration not stated) 9, CCc1noc(C)c1C(=O)Oc1ccc(N(C)S(=O)(=O)c2ccc(C)c(C)c2)cc1 9, COc1cccc(-c2cnc(OC(C)(C)C)nc2OC(C)(C)C)c1 8, COc1ccc(/C=C2\CCCC3C2=NN(C(=O)c2scnc2C)C3c2ccc(OC)cc2)cc1 (configuration not stated) 8, O=C(NCCc1ccccc1)c1ccc2c(c1)N(Cc1ccccc1)CCS2 10
